Shown is part of a subset that was picked to be rich in hits.
ST2 IL33 inh: IL1RL1 inhibition; inhibition, % for hits at 17 µM; 78,000 tested, 2.3% active; AlphaLISA ST2-Fc/biotin-IL-33 interaction, 1 h; in the data active = inhibition above about 30%
Target sequence (Q01638 whole entry, looked up): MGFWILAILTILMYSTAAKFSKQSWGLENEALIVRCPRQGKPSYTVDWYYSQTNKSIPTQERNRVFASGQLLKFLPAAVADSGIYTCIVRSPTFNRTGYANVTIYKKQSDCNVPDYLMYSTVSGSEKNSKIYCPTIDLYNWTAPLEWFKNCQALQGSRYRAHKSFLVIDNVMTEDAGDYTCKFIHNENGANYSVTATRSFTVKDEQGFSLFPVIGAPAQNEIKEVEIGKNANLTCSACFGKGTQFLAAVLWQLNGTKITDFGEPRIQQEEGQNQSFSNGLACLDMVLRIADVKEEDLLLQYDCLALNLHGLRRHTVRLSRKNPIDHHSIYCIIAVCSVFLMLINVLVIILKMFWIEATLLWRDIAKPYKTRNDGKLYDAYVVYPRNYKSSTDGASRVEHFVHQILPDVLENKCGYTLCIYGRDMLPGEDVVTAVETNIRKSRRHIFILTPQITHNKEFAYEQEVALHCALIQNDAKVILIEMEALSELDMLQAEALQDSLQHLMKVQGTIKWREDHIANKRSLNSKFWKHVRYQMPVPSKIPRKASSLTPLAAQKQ
Numbers without * were called inactive; i = inactive.

SMILES	ST2 IL33 inh
CCOc1cc(C(=O)N(c2ccc(F)cc2)C2C=CS(=O)(=O)C2)cc(OCC)c1OCC (stereo not drawn)	i
CCOc1ccccc1NC(=O)c1ccccc1C	i
COc1ccccc1NC1=CC(=NS(=O)(=O)c2ccc(C)cc2C)c2ccccc2C1=O	95%*
CCN1C(C(=O)c2ccccc2)=C(Nc2ccccc2C)c2ccccc2S1(=O)=O	31%*
O=[N+]([O-])C([N+](=O)[O-])=S(c1ccccc1)c1ccccc1	i
O=C(Cc1cccs1)N1CCC(Cc2ccccc2)CC1	i
O=[N+]([O-])c1cc(Nc2ccccc2)c(C=Nc2ccccc2)c([N+](=O)[O-])c1	66%*
COc1ccc(CNc2ccc3c(c2)ncn3C)cc1OC	i
Cc1ccc(N(C(=O)c2ccc(OC(C)C)cc2)C2C=CS(=O)(=O)C2)cc1C (stereo not drawn)	i
O=C(Oc1cc(O)c2c(c1)O[C@@H](c1ccc(O)c(O)c1)[C@H](O)C2)c1cc(O)c(O)c(O)c1	i
Cn1c(=O)cc2c3c(c(Br)ccc31)C(=O)c1ccccc1-2	i
CCOC(=O)c1c(NC(=O)COc2ccc3c(C)cc(=O)oc3c2)sc2c1CCC2	i
COCc1cc(C)nc(SCc2ccccc2Cl)c1C#N	i
O=C(Nc1scc(-c2ccccc2)c1C(=O)O)c1cccc(Br)c1	i
Cc1cccc(NS(=O)(=O)c2ccc3[nH]c(=O)[nH]c3c2)c1	i
O=c1oc(-c2cc([N+](=O)[O-])ccc2Cl)nc2ccc(I)cc12	i
CCc1ccc(N2C(=O)Nc3cc(Cl)c(Cl)cc3N2O)cc1	i
CN(c1ccccc1)c1ncnc(N)c1[N+](=O)[O-]	i
CC1=NN(c2cccc(Br)c2)C(=O)/C1=C\c1ccc(-c2cccc([N+](=O)[O-])c2)o1	i
N#C/C(=C\c1ccc(-c2cc([N+](=O)[O-])ccc2Cl)o1)c1[nH]nc(N)c1C#N	45%*
CCCOc1ccc(C(=O)Nc2ccccc2[N+](=O)[O-])cc1	39%*
CC(=O)c1ccc(NC(=O)c2cc3cc(Br)ccc3oc2=O)cc1	39%*
CN1CCN(C(=O)c2cc(-c3ccc(Cl)c(Cl)c3)on2)CC1	i
Cc1ccnc(Nc2nc(-c3ccccc3)cs2)c1	i
COc1ccc(C2=C/C(=C/c3ccc4c(c3)OCO4)C(=O)O2)c(OC)c1	i
SMILES	ST2 IL33 inh
Cc1ccc(SC2CCN(C(=O)C3CCC(=O)N(CCN4CCOCC4)C3)CC2)cc1 (stereo not drawn)	i
CSc1nc2c(c(=O)[nH]1)C(c1ccc(C(C)C)cc1)C1=C(CCCC1=O)N2 (stereo not drawn)	i
CC(=O)N1c2ccccc2NC2=C(C(=O)CCC2)C1c1ccc(Cl)c(Cl)c1 (stereo not drawn)	i
Cc1c(C(C)NCc2ccc(F)c(F)c2)cnn1-c1ccccc1 (stereo not drawn)	i
Nc1nc2ccc(Oc3ccc4nc(N)sc4c3)cc2s1	i
CCc1[nH]c2c(CNC(=O)CCN3CCCCCC3=O)cc(C)cc2c1C	i
O=C(N=c1scc(-c2ccccc2)n1-c1ccccc1)c1ccco1	i
O=C(Nc1nnc(-c2ccc(F)cc2)o1)c1ccc(S(=O)(=O)N2CCCCCC2)cc1	i
CS(=O)(=O)NCCC1CN(Cc2ccnc3ccccc23)CCO1 (stereo not drawn)	i
CCCCOc1ccc(CNC(=O)CN2C(=O)c3cccnc3Sc3ccccc32)cc1	i
COCC1(C(=O)NCCn2[nH]c(=O)c3ccccc3c2=O)CCC1	i
COc1ccc(C[C@@H]2NC(=O)[C@@H]3C[C@@H](NC(=O)Nc4cccc(SC)c4)CCN3C2=O)cc1	33%*
Cc1ccn2cc(-c3ccc(Cl)cc3)nc2c1	i
CN(C)CCN(Cc1cccs1)C(=O)Cn1nc(-c2ccc(Cl)cc2)ccc1=O	i
Nc1nc(-c2ccc([N+](=O)[O-])cc2)cs1	i
Cn1cnc2cc(C(=O)N3CCNCC3C(=O)N3CCCC3)ccc2c1=O (stereo not drawn)	i
N#Cc1c(N)n(-c2ccc(C(=O)O)cc2)c2nc3ccccc3nc12	36%*
O=C(NCc1ccccc1)N1Cc2[nH]cnc2C[C@H]1c1nc(-c2ccc3c(c2)OCO3)no1	i
O=C(Cn1c2ccccc2c(=O)c2ccccc21)Nc1ccccc1C(F)(F)F	39%*
O=C(c1cn(Cc2ccc(Cl)cc2)nn1)N1CCC(Oc2cccnc2)CC1	i
Cc1cccc(Nc2c(-c3ccc(O)cc3)nc3ncncn23)c1	i
COc1ccc(S(=O)(=O)Cc2ccc(C(=O)NCc3ccc4c(c3)OCO4)o2)cc1	i
CCOCC(=O)Nc1c(C(=O)Nc2cccc(F)c2)oc2ccccc12	i
Nc1nc2ccccc2nc1N	i
Cc1ccnc(NC(c2ccc(N(C)C)cc2)c2ccc3cccnc3c2O)c1 (stereo not drawn)	32%*
SMILES	ST2 IL33 inh
COc1ccc(/C=N\OCc2nc3c4c5c(sc4ncn3n2)CCCCC5)cc1	i
CCC(C)NC(=O)c1cn(C)c(=O)c2c1c1ccccc1n2C (stereo not drawn)	i
CCn1nc(C)c(NC(=O)CN2CCC2c2cccc(OC)c2)c1C (stereo not drawn)	i
CC(Nc1ccc(Cl)cc1N)c1ccccc1 (stereo not drawn)	57%*
N#Cc1cc2c(=O)n3ccccc3nc2n(CCCn2ccnc2)c1=N	31%*
CCN(CC)C(=O)c1cn(CC(C)C)c(=O)c2cc(OC)c(OC)cc12	i
Cc1nnc(Nc2cccc(F)c2)[nH]c1=O	i
Cc1nc(CN(C)C2CCc3c(c(C(=O)N(C)C)nn3CC3CCCCC3)C2)cs1 (stereo not drawn)	i
CC(=O)N1N=C(c2ccc(Br)cc2)CC1c1ccc2ncccc2c1 (stereo not drawn)	i
O=C(O)c1ccc(C(=O)O)c(-c2ccccc2)c1	i
CCOC(=O)C1(CCCc2ccccc2)CCN(C(=O)c2cc(CC(C)C)nc(C)n2)CC1	i
CC(=O)Nc1ccc(NC2=CC(=NS(=O)(=O)c3ccccc3)c3ccccc3C2=O)cc1	83%*
O=C(Nc1ccccc1)N1C[C@@H]2C[C@H](C1)c1ccc(-c3ccccc3CN3CCOCC3)c(=O)n1C2	i
O=C(Cc1ccc([N+](=O)[O-])cc1)Nc1ccc(Oc2ccccc2)cc1	i
CCCN1CCC(NC2c3ccccc3-c3ccccc32)CC1	i
CCSc1nc2c(c(=O)[nH]1)C(c1ccncc1)C1=C(CCCC1=O)N2 (stereo not drawn)	i
CCc1ccc(C(=O)c2c[nH]c3ccc(F)cc3c2=O)cc1	42%*
COc1ccc(-c2ncc(Cl)cn2)c(C)c1	i
O=C(CN1Cc2ccccc2OC(c2ccsc2)C1)N1CCCC1c1nc2ccc(F)cc2[nH]1 (stereo not drawn)	i
COc1ccc(/C=C2\C(=O)Nc3ccc(Br)cc32)cc1O	i
CN(Cc1ccc2nsnc2c1)Cc1nc(-c2cnccn2)no1	i
C=CCSc1nnc2c(n1)OC(c1ccc(O)cc1)Nc1ccccc1-2 (stereo not drawn)	i
O=C(C1CCCC1)N1CCN=C1SCc1ccccc1F	i
O=c1oc2c(O)cccc2c(O)c1O	i
CCOc1ccc(-c2nc3s/c(=C\c4cccs4)c(=O)n3n2)cc1	i
SMILES	ST2 IL33 inh
CCCCC1(C)OC(=O)C(=Cc2ccc(N(CC)CC)cc2)C(=O)O1 (stereo not drawn)	33%*
COc1ccc(-c2nc3cnccn3c2Nc2ccc(C(C)C)cc2)cc1	i
CN(CC[C@H]1CN(C(=O)Cc2ccccc2)CC[C@H]1CC(=O)O)c1ccccc1	i
O=C(Nc1c[nH]c(=O)[nH]c1=O)c1ccc(N2C(=O)C3C4C=CC(C4)C3C2=O)cc1 (stereo not drawn)	i
CCc1c(C)nc2ncnn2c1Sc1ccccc1NC(=O)Nc1ccc(Cl)cc1	i
Cc1nc(CC(C)C)cc(C(=O)N2CCC(n3cc(CCO)nn3)CC2)n1	i
Cc1nn(C(=O)C2CC2)c(C)c1Sc1ccccc1	i
CC(=O)c1ccc(N2C(=O)c3cccc4c(Cl)ccc(c34)C2=O)cc1	i

High-throughput results from PubChem BioAssay.
